Measured values from PubChem BioAssay (EPA / NIEHS).
Values joined by “and” are separate entries in the source; they are usually repeats but may differ in a detail not shown here. Identical values can stand only once. Inconclusive results are not listed. Where a structure was tested more than once in an assay, its records may differ in their call. Active and inactive are the calls of the source. How the source made its calls, unless noted: active means hit-call score of the fitted dose curve at least 0.9, where 1 is the maximum; inactive means score below 0.9.

Columns and labels:
[1] = read-out: E-selectin (Homo sapiens) (UniProt P16581); assay: BSK_SAg_Eselectin: BioMAP Diversity Plus: SAg Assay for Eselectin Biomarker Activity (AID 2283091); conditions: primary human HUVEC with PBMC; actives raise or lower the signal
How it was run: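 Endpoint values derive from bidirectional fitting relative to DMSO, using ELISA-measured E-selectin in a human vascular co-culture (umbilical vein endothelium plus PBMC) sampled 24 h after dosing.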

[2] = read-out: Monokine induced gamma interferon (MIG), CXCL9 (gene 4283); assay: BSK_SAg_MIG: BioMAP Diversity Plus: SAg Assay for Monokine induced gamma interferon (MIG) Biomarker Activity (AID 2283092); conditions: primary human HUVEC with PBMC; actives raise or lower the signal
How it was run: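 ELISA readout of MIG/CXCL9; primary human umbilical vein endothelial cells co-cultured with peripheral blood mononuclear cells; 24 h post-dose; gain/loss fit vs DMSO baseline.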

[3] = BSK_SAg_PBMCCytotoxicity: PBMC Cytotoxicity Assessment in the BioMAP Diversity Plus: SAg Assay (AID 2283093); conditions: primary human HUVEC with PBMC;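 further: PBMC viability measured as Alamar Blue reduction fluorescence at 546/580 nm; fitted both ways against DMSO so a hit may be loss or gain of signal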;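 on AC50: PBMC superantigen activated with SEB plus TSST-1 one hour after compound addition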
How it was run: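 Alamar Blue reduction (6 h, ex/em 546/580 nm) read after 90 h culture of PBMC pre-dosed 1 h then stimulated with SEB plus TSST-1, 20 ng/mL each. Gain or loss of signal fitted relative to DMSO.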

[4] = read-out: Interleukin-8 (IL8), CXCL8 (gene 3576); assay: BSK_SAg_IL8: BioMAP Diversity Plus: SAg Assay for Interleukin-8 (IL8) Biomarker Activity (AID 2283094); conditions: primary human HUVEC with PBMC; actives raise or lower the signal
How it was run: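 HUVEC/PBMC co-culture, 24 h post-dose; IL-8 by ELISA. Gain or loss of signal fitted bidirectionally vs DMSO baseline.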

[5] = BSK_SAg_SRB: Viability Assessment in the BioMAP Diversity Plus: SAg Assay (AID 2283096); conditions: primary human HUVEC with PBMC;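 further: cells read one day after compound addition; hits may be either gain or loss of signal compared with DMSO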
How it was run: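 SRB absorbance at 560 nm served as the viability read-out. Cells (HUVEC plus peripheral blood mononuclear cells) were TCA-fixed and stained 24 h post-dosing; activity fitted in both directions against DMSO controls.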

[6] = molecular target: human CYP19A1, CYP19A1 (gene 1588) (UniProt P11511); assay: NVS_ADME_hCYP19A1: NovaScreen (NVS) CYP450-related Enzyme Activity (ADME) Assay for human CYP19A1 (AID 2283098; active means hit-call score of the fitted dose curve at least 0.9, where 1 is the maximum;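 on AC50: potency for inhibitors seen as loss of fluorescent enzyme signal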)
How it was run: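 Primary testing was in duplicate at a single 10 uM concentration, with actives followed up in concentration-response series. Fluorescence read-out of recombinant enzyme activity at 0.5 h, cell-free. Acetonitrile was the negative-control baseline.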

[7] = molecular target: human CYP1A1, CYP1A1 (gene 1543) (UniProt P04798); assay: NVS_ADME_hCYP1A1: NovaScreen (NVS) CYP450-related Enzyme Activity (ADME) Assay for human CYP1A1 (AID 2283100; active means hit-call score of the fitted dose curve at least 0.9, where 1 is the maximum)
Procedure: NVS_ADME_hCYP1A1 is a biochemical, single-readout assay that uses extracted gene-proteins in a cell-free assay. Measurements were taken 1 hour after chemical dosing in a 96-well plate.NVS_ADME_hCYP1A1 is one of one assay component(s) measured or calculated from the NVS_ADME_hCYP1A1 assay. It is designed to make measurements of enzyme activity, a form of enzyme reporter, as detected with fluorescence intensity signals by Fluorescence technology.Data from the assay component NVS_ADME_hCYP1A1 was analyzed into 1 assay endpoint. This assay endpoint, NVS_ADME_hCYP1A1, was analyzed in the positive analysis fitting direction relative to Acetonitrile as the negative control and baseline of activity. Using a type of enzyme reporter, loss-of-signal activity can be used to understand changes in the enzymatic activity as they relate to the gene CYP1A1. Furthermore, this assay endpoint can be referred to as a primary readout, because this assay has produced multiple assay endpoints where this one serves a enzymatic activity function. To generalize the intended target to other relatable targets, this assay endpoint is annotated to the cyp intended target family, where the subfamily is xenobiotic metabolism.
Binding assays used specific radioligands (tritiated, iodinated) with non-radioactive competitive displacement ligands in agonist or antagonist protocols (as indicated) and various reference compounds and inhibitors to titrate specific binding to receptors and transporters. Most enzyme assays (CYPs, kinases, phosphatases, proteases, HDACs) used recombinant protein and specific substrates (fluorescence mostly, some colorimetric and radioactive) and inhibitors, followed by a biochemical separation of substrate and product. All assays for the biochemical HTS were initially run in duplicate at a single concentration (10 uM for CYP450 assays and 25 uM for all others). Assay-chemical combinations meeting a pre-defined threshold (e.g., 30% inhibition and other criteria defined below) were then run in singleton concentration-response format with maximum concentration of 20 uM for CYPs and 50 uM for all others. Each assay was run with positive and negative controls, and concurrent controls on every plate. The follow-up (secondary) screen tested active chemical-pairs in concentration series, as well as a few additional assays not tested in the primary screen, some selected negative inactives, and several cases re-run in the concentration series for confirmatory purposes.

[8] = molecular target: human CYP2A6, CYP2A6 (gene 1548) (UniProt P11509); assay: NVS_ADME_hCYP2A6: NovaScreen (NVS) CYP450-related Enzyme Activity (ADME) Assay for human CYP2A6 (AID 2283099; active means hit-call score of the fitted dose curve at least 0.9, where 1 is the maximum)
How it was run: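 Loss of fluorescence signal relative to acetonitrile vehicle reported CYP2A6 inhibition in a cell-free system using insect-cell-derived enzyme. Readings were taken at 0.5 h; top concentration in follow-up dose series was 20 uM.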

[9] = molecular target: human CYP2B6, CYP2B6 (gene 1555) (UniProt P20813); assay: NVS_ADME_hCYP2B6: NovaScreen (NVS) CYP450-related Enzyme Activity (ADME) Assay for human CYP2B6 (AID 2283101; active means hit-call score of the fitted dose curve at least 0.9, where 1 is the maximum)
How it was run: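 Fluorescence-based enzyme activity of recombinant human CYP2B6, measured 1 h post-dose against acetonitrile vehicle baseline. Screened at a single concentration of 10 uM in duplicate before concentration-response follow-up.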

Measured: AC50

human CYP1A1, CYP1A1 (gene 1543), sequence (P04798 whole entry, looked up): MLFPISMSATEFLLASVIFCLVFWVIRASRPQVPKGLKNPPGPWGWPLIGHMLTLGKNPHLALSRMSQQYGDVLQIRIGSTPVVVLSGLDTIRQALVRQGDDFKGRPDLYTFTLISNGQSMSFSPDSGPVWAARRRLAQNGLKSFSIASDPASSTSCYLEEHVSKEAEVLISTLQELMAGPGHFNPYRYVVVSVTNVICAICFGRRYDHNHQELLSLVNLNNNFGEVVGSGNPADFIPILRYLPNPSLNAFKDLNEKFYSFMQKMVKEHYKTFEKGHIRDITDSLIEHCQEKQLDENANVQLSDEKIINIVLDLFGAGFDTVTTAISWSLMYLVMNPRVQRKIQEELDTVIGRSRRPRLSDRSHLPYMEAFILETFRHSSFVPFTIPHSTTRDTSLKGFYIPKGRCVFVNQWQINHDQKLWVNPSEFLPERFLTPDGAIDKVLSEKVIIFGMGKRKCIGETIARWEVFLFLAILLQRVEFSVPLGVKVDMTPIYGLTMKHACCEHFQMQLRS
human CYP19A1, CYP19A1 (gene 1588), sequence (P11511 whole entry, looked up): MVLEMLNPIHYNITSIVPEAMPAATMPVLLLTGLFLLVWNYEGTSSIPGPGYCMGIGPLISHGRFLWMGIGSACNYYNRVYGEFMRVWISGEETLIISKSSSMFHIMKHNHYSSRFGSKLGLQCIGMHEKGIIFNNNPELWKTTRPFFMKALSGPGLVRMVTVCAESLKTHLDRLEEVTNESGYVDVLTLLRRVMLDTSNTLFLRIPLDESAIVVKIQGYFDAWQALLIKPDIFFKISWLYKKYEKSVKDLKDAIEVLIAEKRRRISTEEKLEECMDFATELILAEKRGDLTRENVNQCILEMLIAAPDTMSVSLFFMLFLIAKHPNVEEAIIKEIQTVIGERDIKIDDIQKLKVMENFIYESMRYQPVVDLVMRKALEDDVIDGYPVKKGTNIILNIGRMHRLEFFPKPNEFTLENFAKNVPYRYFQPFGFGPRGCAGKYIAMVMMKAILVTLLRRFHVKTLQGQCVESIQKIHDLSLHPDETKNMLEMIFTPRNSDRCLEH
human CYP2A6, CYP2A6 (gene 1548), sequence (P11509 whole entry, looked up): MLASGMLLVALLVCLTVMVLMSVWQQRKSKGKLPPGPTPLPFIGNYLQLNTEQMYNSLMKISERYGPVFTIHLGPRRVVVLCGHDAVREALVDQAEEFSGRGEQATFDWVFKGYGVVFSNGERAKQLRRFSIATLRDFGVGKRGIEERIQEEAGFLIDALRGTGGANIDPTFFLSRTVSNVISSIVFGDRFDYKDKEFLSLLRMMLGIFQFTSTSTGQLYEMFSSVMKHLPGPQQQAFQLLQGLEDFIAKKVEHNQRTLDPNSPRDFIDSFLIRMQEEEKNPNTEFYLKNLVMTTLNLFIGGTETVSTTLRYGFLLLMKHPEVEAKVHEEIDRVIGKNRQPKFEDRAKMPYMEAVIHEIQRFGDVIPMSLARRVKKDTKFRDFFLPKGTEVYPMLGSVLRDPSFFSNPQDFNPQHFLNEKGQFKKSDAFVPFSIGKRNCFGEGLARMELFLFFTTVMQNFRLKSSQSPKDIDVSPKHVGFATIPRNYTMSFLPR
E-selectin (Homo sapiens), sequence (P16581 whole entry, looked up): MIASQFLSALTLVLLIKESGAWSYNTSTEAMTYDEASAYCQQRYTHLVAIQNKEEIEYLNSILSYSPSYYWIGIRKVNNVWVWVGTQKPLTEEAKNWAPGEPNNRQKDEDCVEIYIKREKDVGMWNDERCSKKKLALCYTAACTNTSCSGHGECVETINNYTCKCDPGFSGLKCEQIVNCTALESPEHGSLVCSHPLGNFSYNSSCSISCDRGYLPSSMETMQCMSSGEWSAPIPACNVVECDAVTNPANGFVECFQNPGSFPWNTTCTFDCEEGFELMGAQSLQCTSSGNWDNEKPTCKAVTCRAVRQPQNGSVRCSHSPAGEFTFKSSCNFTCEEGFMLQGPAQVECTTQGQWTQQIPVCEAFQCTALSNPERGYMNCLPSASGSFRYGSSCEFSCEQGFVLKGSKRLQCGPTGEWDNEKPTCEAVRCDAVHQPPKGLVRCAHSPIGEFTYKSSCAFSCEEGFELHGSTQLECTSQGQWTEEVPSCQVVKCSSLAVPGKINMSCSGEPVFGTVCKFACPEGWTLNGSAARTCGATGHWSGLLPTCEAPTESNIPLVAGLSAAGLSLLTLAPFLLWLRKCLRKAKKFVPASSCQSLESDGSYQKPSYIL
human CYP2B6, CYP2B6 (gene 1555), sequence (P20813 whole entry, looked up): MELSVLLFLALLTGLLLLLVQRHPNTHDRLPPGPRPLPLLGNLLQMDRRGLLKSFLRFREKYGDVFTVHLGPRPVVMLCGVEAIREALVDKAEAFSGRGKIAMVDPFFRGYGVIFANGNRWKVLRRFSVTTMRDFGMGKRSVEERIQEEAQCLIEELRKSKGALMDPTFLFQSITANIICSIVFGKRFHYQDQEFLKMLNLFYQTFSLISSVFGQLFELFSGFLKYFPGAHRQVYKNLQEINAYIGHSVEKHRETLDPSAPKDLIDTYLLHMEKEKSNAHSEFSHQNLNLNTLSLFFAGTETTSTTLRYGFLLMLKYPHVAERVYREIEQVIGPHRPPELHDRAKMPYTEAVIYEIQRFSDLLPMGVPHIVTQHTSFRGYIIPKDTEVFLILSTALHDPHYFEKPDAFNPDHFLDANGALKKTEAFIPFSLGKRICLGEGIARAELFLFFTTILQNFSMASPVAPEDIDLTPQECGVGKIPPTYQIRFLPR

O=[N+]([O-])c1c(Cl)c(Cl)c(Cl)c(Cl)c1Cl
active: [1] 20 µM
not listed: [8] | [9]
inactive: all other assays above

ClC1C(Cl)C(Cl)C(Cl)C(Cl)C1Cl (stereo not drawn)
inactive: [1] | [2] | [3] | [4] | [5]

CCc1ccc(C(=O)NN(C(=O)c2cc(C)cc(C)c2)C(C)(C)C)cc1
inactive: [2] | [3] | [5]
active: [1] 9.03 µM | [4] 11.3 µM

CCC(C)(NC(=O)c1cc(Cl)c(C)c(Cl)c1)C(=O)CCl (stereo not drawn)
active: [1] 7.45 µM | [2] 10.5 µM | [3] 20 µM | [4] 5.75 µM | [5] 23.6 µM

O=C(Nc1ccccc1)Nc1cnns1
active: [8] 5.8 µM
inactive: [1] | [2] | [3] | [4] | [5]

CN1CSC(=S)N(C)C1
active: [1] 19.8 µM | [2] 31.6 µM | [3] 14.4 µM | [4] 20.2 µM | [9] 10 µM
inactive: [5] | [8]

CCCN(CCC)c1c([N+](=O)[O-])cc(C(F)(F)F)cc1[N+](=O)[O-]
active: [1] 15.4 µM | [3] 15 µM | [4] 24.9 µM | [5] 20 µM
inactive: [2] | [6]

N#Cc1c(Cl)c(Cl)c(Cl)c(C#N)c1Cl
inactive: [8]
active: [1] 0.959 µM | [2] 1.83 µM | [3] 1.4 µM | [4] 1.74 µM | [5] 2.27 µM | [6] 192 nM

O=C(O)CCCOc1ccc(Cl)cc1Cl
not listed: [7] | [8] | [9]
inactive: all other assays above

COP(=O)(OC)OC=C(Cl)Cl
inactive: [2] | [3] | [4] | [5] | [6]
active: [1] 28.9 µM

CNC(=O)Oc1cccc(N=CN(C)C)c1
active: [1] 18.7 µM
inactive: [2] | [3] | [4] | [5]

CC[C@H](C)[C@H]1O[C@]2(C=C[C@@H]1C)C[C@@H]1C[C@@H](C/C=C(\C)[C@@H](O[C@H]3C[C@H](OC)[C@@H](O[C@H]4C[C@H](OC)[C@@H](O)[C@H](C)O4)[C@H](C)O3)[C@@H](C)/C=C/C=C3\CO[C@@H]4[C@H](O)C(C)=C[C@@H](C(=O)O1)[C@]34O)O2 (tested in a mixture with another compound)
active: [1] 5.19 µM | [2] 10.8 µM | [3] 6.1 µM | [4] 4.07 µM | [5] 5.54 µM
inactive: [6] | [7]

N#CN
inactive: [1] | [2] | [3] | [4] | [5]

COC(=O)c1ccccc1CS(=O)(=O)NC(=O)Nc1nc(OC)cc(OC)n1
inactive: [1] | [2] | [3] | [4] | [5]

COC(=O)c1ccccc1S(=O)(=O)NC(=O)Nc1nc(C)nc(OC)n1
active: [3] 15.5 µM
inactive: [1] | [2] | [4] | [5]

O=C(O)COc1ccc(Cl)cc1Cl
inactive: [1] | [2] | [3] | [4] | [5]

Oc1cc(Cl)ccc1Oc1ccc(Cl)cc1Cl
active: [1] 12.7 µM [middle of 4 runs] | [2] 15.8 µM [middle of 4 runs] | [3] 13.8 µM [middle of 4 runs] | [4] 12.8 µM [middle of 4 runs] | [5] 15.3 µM and 22.3 µM and 14.9 µM

O=C1c2ccccc2C(=O)N1SC(Cl)(Cl)Cl
active: [6] 1010 nM
inactive: [1] | [2] | [3] | [4] | [5]

CC(C)N(C(=O)COc1nnc(C(F)(F)F)s1)c1ccc(F)cc1
inactive: [1] | [2] | [3] | [4] | [5]

CCCN(CCOc1c(Cl)cc(Cl)cc1Cl)C(=O)n1ccnc1
active: [1] 20.6 µM | [2] 32.5 µM | [3] 20 µM | [4] 15.5 µM | [6] 784 nM | [7] 0.453 µM | [9] 0.124 µM
inactive: [5]

CC(C)(C)C(O)/C(=C\c1ccc(Cl)cc1Cl)n1cncn1 (stereo not drawn)
active: [1] 27.3 µM | [4] 32.2 µM | [5] 29.9 µM | [6] 4730 nM | [7] 0.705 µM | [9] 0.974 µM
inactive: [2] | [3]

Oc1ccc(Cl)cc1Cc1ccccc1
inactive: [6] | [7]
active: [1] 32.5 µM [middle of 5 runs] | [2] 36.8 µM [middle of 7 runs] | [3] 27.2 µM [middle of 7 runs] | [4] 31.7 µM [middle of 7 runs] | [5] 29.4 µM [middle of 7 runs] | [6] 3.11 µM and 2.49 µM | [9] 7.66 µM [middle of 6 runs]

CNC(=O)Oc1ccccc1OC(C)C
inactive: [1] | [2] | [3] | [4] | [5]

COP(=S)(OC)Oc1ccc(SC)c(C)c1
inactive: [2] | [3] | [4] | [5]
active: [1] 33.6 µM | [9] 8.76 µM

CNC(=O)CSP(=S)(OC)OC
active: [8] 4.5 µM
not listed: [7] | [9]
inactive: all other assays above

CCOC1Oc2ccc(OS(C)(=O)=O)cc2C1(C)C (stereo not drawn)
inactive: [2] | [5]
active: [1] 23.5 µM | [3] 25.9 µM | [4] 10.1 µM | [9] 5.43 µM

CC1(C)C(C=C(Cl)Cl)C1C(=O)OC(C#N)c1ccc(F)c(Oc2ccccc2)c1 (stereo not drawn)
inactive: [1] | [2] | [3] | [4] | [6]
active: [5] 14.2 µM
